Records with an inconclusive call do not appear. Where a call stands in place of a potency, no number is given. A number with no mark means an inactive call. Active and inactive are the calls of the source. Calls follow the shape of the full dose curve.
Biological target: Acetylcholinesterase (Homo sapiens) (UniProt P22303)
Experiment: Acetylcholinesterase (AChE) small molecule antagonists: fluorescence cell-based qHTS assay (AID 1347398); also: nearly all actives have a fitted effect of over 50% in size
Details: SH-SY5Y cells; Potency: AChE activity; outcome: AChE activity; series mostly up to 115 µM
Source text: National Center for Advancing Translational Sciences [NCATS]
Division of Preclinical Innovation [DPI]
U.S. Environmental Protection Agency [EPA]
National Institutes of Environmental Health Sciences [NIEHS]
National Toxicology Program [NTP]
U.S. Food and Drug Administration [FDA]
Acetylcholinesterase (AChE) is the primary cholinesterase in the body that hydrolyzes a key neurotransmitter, acetylcholine. Inhibition of AChE activity can lead to neurotoxicity. Known inhibitors of AChE include organophosphorous pesticides (OP), chemical warfare agents, drugs, and various phytochemicals.
A homogenous cell-based assay using Amplitetrade mark Fluorimetric Acetylcholinesterase Assay Kit *Green Fluorescence* (AAT Bioquest, Sunnyvale, CA) was used to evaluate the chemicals in the Tox21 10K library that inhibit AChE activity. The assay uses Thiolite Green to quantify the thiocholine produced from the hydrolysis of acetylthiocholine by AChE from the SH-SY5Y cells. AChE can hydrolyze acetylthiocholine to create thiocholine. Thiolite Green is fluorescent when reacting with thiocholine. It has spectral properties similar to those of fluorescein. The fluorescence intensity of Thiolite Green is used to measure AChE activity. Its signal can be easily read by a fluorescence microplate reader at Ex/Em = 490/520 nm.
Tox21 Assay Protocol Summary:
For cell-based AChE assay, 2,000 SH-SY5Y cells in 4 uL/well were dispensed into black, clear-bottom 1536-well plates using a Multidrop Combi (Thermo Scientific) dispenser. The assay plates were incubated overnight at 37 C to allow cells to attach to the wells, followed by the transfer of 23 nL compound or DMSO (vehicle control) by a Pintool station (Wako Automation, CA). The plates were incubated for 30 min at 37 C and 5% CO2, followed by the addition of 4 uL of detection cocktail solution (ThioliteGreen, acetylthiocholine) into each well using Flying Reagent Dispenser (Beckman Coulter, CA) and then following 40 min incubation at room temperature. Fluorescent intensity (Ex/Em = 490/520 nm) was measured using an Envision plate reader (PerkinElmer, MA).
Potency is read from the fitted curve at half-maximal effect.

Chain of Acetylcholinesterase (Homo sapiens) (P22303 whole entry, looked up): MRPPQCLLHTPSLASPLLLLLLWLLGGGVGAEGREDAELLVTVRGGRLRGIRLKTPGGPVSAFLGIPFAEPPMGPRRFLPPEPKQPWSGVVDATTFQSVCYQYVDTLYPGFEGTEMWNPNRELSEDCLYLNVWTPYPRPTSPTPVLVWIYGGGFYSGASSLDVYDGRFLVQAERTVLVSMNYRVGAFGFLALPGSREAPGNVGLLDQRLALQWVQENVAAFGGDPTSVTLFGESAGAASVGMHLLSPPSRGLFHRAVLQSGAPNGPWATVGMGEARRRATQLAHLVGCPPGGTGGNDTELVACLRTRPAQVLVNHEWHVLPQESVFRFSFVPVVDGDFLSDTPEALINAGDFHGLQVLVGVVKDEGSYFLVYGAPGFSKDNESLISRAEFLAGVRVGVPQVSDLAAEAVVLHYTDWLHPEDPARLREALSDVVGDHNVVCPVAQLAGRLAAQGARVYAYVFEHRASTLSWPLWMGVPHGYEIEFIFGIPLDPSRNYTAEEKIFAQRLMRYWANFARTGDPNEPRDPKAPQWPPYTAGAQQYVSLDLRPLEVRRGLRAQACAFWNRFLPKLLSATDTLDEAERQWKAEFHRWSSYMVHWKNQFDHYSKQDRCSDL

Structure (SMILES)	Potency	activity change, negative = inhibition
COc1cc(-c2ccc(N=C=O)c(OC)c2)ccc1N=C=O	inactive	
CN(C)CCCO[C@@H]1[C@H]2OC(C)(C)O[C@H]2O[C@@H]1C(O)CO (stereo not given in full)	inactive	
NCc1ccco1	inactive	
CCN(CC)c1ccc(C=O)cc1	inactive	
CCNC(=O)C1CC(C)CCC1C(C)C (stereo not given)	inactive	
S=c1[nH]c2ccccc2s1	inactive	
CCOC(=O)CC(C)C	inactive	
CCCCCCOC(=O)C(C)CC (stereo not given)	inactive	
COc1cc2nc(N3CCN(C(=O)C4CCCO4)CC3)nc(N)c2cc1OC (stereo not given)	12.3 µM (active)	
O=C1c2ccccc2C(=O)c2cc(Cl)ccc21		0% [at 10.5 µM]
CCCCCCCCCCCC[N+](C)(C)CCCCCCCCCCCC	63.3 µM (active)	
COc1c(N2CCNC(C)C2)c(F)cc2c(=O)c(C(=O)O)cn(C3CC3)c12 (stereo not given)	inactive	
Cc1cc(=O)oc2cc(O[C@@H]3SC[C@@H](O)[C@H](O)[C@H]3O)ccc12	inactive	
CCOC(=O)c1ccccc1OC	inactive	
C[C@H](CCC(=O)O)[C@H]1CC[C@H]2[C@@H]3[C@H](O)C[C@@H]4C[C@H](O)CC[C@]4(C)[C@H]3C[C@H](O)[C@]12C	inactive	
O=C(O)CCN(C1(C(=O)NO)CCCC1)S(=O)(=O)c1ccc(Oc2ccc(F)cc2)cc1	inactive	
Cc1cc2c(cc1CC(=O)c1sccc1S(=O)(=O)Nc1onc(C)c1Cl)OCO2	inactive	
CC1(C)C(=O)N(Br)C(=O)N1Cl	inactive	
Cn1c(=O)c2c(ncn2CC(=O)O)n(C)c1=O	inactive	
O=[N+]([O-])c1ccc(Cl)cc1Cl	inactive	

Structure (SMILES)	Potency	activity change, negative = inhibition
Cc1ccnc(N)c1	inactive	
CCCCCCCCCCCCOC(C)=O	inactive	
Cc1ccccc1N=C(N)N=C(N)N	inactive	
O=[N+]([O-])c1cccc(I)c1	inactive	
C=CCN1CCc2nc(N)sc2CC1	inactive	
CC(C)(O)c1ccc(CNC(=O)c2cccnc2Oc2ccc(F)cc2)cc1	inactive	
COc1cc(C(=O)NC2CCCNC2)cc(OC)c1OC (stereo not given)	inactive	
N=C(N)N1CCc2ccccc2C1		-0.69% [at 10.5 µM]
CCC[C@@H]1C[C@@H](C(=O)N[C@@H]([C@H]2O[C@H](SC)[C@H](O)[C@@H](O)[C@H]2O)[C@@H](C)O)N(C)C1	inactive	
C=C(C)C(=O)OC1CC(C)CC(C)(C)C1 (stereo not given)	inactive	
CCN1CCC[C@H]1CNC(=O)c1c(OC)ccc(Br)c1OC	inactive	
Brc1cc(Br)c(Oc2cc(Br)c(Br)cc2Br)cc1Br	inactive	
C[Si]1(C)O[Si](C)(C)O[Si](C)(C)O1	inactive	
CO[Si](C)(OC)OC	inactive	
CCCC(=O)O[C@]1(C(=O)COC(=O)CC)CC[C@H]2[C@@H]3CCC4=CC(=O)CC[C@]4(C)[C@H]3[C@@H](O)C[C@@]21C		1.87% [at 23.8 µM]
Nc1ccc(Cl)c([N+](=O)[O-])c1	inactive	
Cc1cc(C)c(O)c(C(C)(C)C)c1	inactive	
CC1(C)S[C@@H]2[C@H](N=CN3CCCCCC3)C(=O)N2[C@H]1C(=O)O	inactive	
COc1ccc(/C=C/S(=O)(=O)NC(=O)c2ccc(C)cc2Cl)cc1	inactive	
CCCCC(CC)CNC(=O)CC(C)OC(=O)CCC(=O)O (stereo not given)	inactive	

Reference: PubChem BioAssay (Tox21)
